Data taken from the supplement of paper PMC11417369.
± gives the standard deviation of the averaged measurements. Whole data set: some 25,000 sequences, median “ln(normalized median fluorescence intensity)” near 8.6, cut for the highest 2% near 10. The list comes from a sample in which the highest values are over-represented; it also holds similar and randomly drawn sequences.

test system: PfAP2-EXP AP2 domain (GST-tagged); assay: gcPBM binding intensity (ln(normalized median fluorescence intensity)); higher = stronger DNA binding
How it was run: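 Each value is the highest Masliner-normalised natural-log median intensity across replicate spots of either orientation of a probe. The probes were primer-extended double-stranded 36-bp intergenic genomic sequences on an Agilent 4 × 180k array, alongside negative controls, exposed for 1 h to GST-tagged P. falciparum DNA-binding domains expressed in E. coli. Bound protein was picked up with Alexa488 anti-GST antibody and scanned at 488 nm.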

| Sequence | gcPBM binding intensity (ln) |
| --- | --- |
| AAAAAATGGATGATCACACACTTCATAAAAATTGCA [CACACA_site5256] | 8.46 ± 0.49 |
| TATATAAATATAATATGTACATATAATATGTATATA [XGTACX_site8120] | 8.36 ± 0.26 |
| AGGTACTTTTTTAAAACACACATATAATAAATACAC [CACACA_site4730] | 8.84 ± 0.28 |
| AATAATAAATAAATGTGTACTTAAAAATATTATATT [XGTACX_site3005] | 8.44 ± 0.33 |
| GTTTTCTAGTGGGGGTGTACATATTTATATTTAATA [XGTACX_site8378] | 10.9 ± 0.34 |
| ATACATATATACATATGTACATATATATATATATAT [XGTACX_site8206] | 9.9 ± 0.39 |
| ATATTAATATACATATGTACATATATATATATATAT [XGTACX_site7425] | 10.2 ± 0.24 |
| TTGTAATTCATTCAAATATAAAATAAATAAATATGA [CACACA_negctrl_site349] | 8.28 ± 0.34 |
| CGTATGCAAGGAACCACACACACACCCATAAATGTA [CACACA_site749] | 8.51 ± 0.45 |
| TAAAAATTAAAGTGTACACATATATATATATATATA [CACACA_site4781] | 10.2 ± 0.38 |
| GAATAAAAAATATATGTGCACATATAAACTTAAAAT [GTGCAC_site9554] | 8.9 ± 0.3 |
| AAAACATACATATATACACACATATATATATATATA [CACACA_site1852] | 10.2 ± 0.23 |
| GCAAATATGTTGATATGTACATATATATATATATAT [XGTACX_site445] | 10.2 ± 0.45 |
| TATAAATATAAATATACACACATATATATATATATA [CACACA_site1678] | 9.99 ± 0.4 |
| TATAAGAATAAAAAGGGTACATAAAATAATAATATA [XGTACX_site2355] | 8.82 ± 0.38 |
| TATATATATATATGTACACACATATATACCTTTCAT [CACACA_site2679] | 10.1 ± 0.27 |
| TATATATATATATATGTACACACATATATACCTTTC [CACACA_site8854] | 10.2 ± 0.26 |
| TGTATAAATATAATCACACATATATATATATATATA [CACACA_site4365] | 10.3 ± 0.73 |
| TACATACACAGACACACACACATATATATATATATA [CACACA_site3557] | 10.2 ± 0.2 |
| AAATAAAGAAATATATGTACATATATATATATATAT [XGTACX_site5131] | 10.4 ± 0.28 |
| TAAAGTTTTTTTTTAACACACACATAATAAAATAAA [CACACA_site8042] | 8.46 ± 0.51 |
| AAGCATCCTACTGATTGTACATATATATATATATAT [XGTACX_site2150] | 10.2 ± 0.3 |
| AATATGTATCCATACACACATACATTTTATTTGCAA [CACACA_site874] | 8.65 ± 0.45 |

| Sequence | gcPBM binding intensity (ln) |
| --- | --- |
| TATAAACACCCATATAAACACACATATAAACCAACA [CACACA_site8790] | 8.73 ± 0.43 |
| ATTATATAATAATGCATGCACCTTATTTTCATTTCA [GTGCAC_site9922] | 9.99 ± 0.19 |
| AATACATATAATACAACACACAAGTAATATAAACCT [CACACA_site3597] | 8.87 ± 0.53 |
| TTTTGCTTTTTTTTTCTTTTTTGTTTTATATATATT [CACACA_negctrl_site103] | 8.51 ± 0.53 |
| AATATTCAATATAAAGTGCATTATTGTGGACCTAAT | 8.77 ± 0.099 |
| TTTTTTAAAAATATTATCATCGTAACAAGAAATCGA [CACACA_negctrl_site1111] | 8.45 ± 0.4 |
| ATATATATATATAATACACACTAAAGTAACATAATA [CACACA_site5580] | 9.74 ± 0.11 |
| TTATATTATATATATGTGCACATTTTTAAACTTGGA | 8.71 ± 0.27 |
| TACACAAGCGGACACACACACATATATATATATATA [CACACA_site4832] | 10.3 ± 0.13 |
| AAAAAAAAAAAAAATACACACACATATATATATATA [CACACA_site8698] | 10.1 ± 0.26 |
| CCTAATTTTATTAGGGTGCATTTTTAGTTAAATATA | 8.48 ± 0.27 |
| CACAAGAAAGTTCACACACACACATATATATATATA [CACACA_site6009] | 10.2 ± 0.18 |
| ATACATACATACATACGTACATATGTATATATATAT [XGTACX_site8498] | 9.7 ± 0.19 |
| ACATATTATATATGTGTGCACATATATATATATTTA [GTGCAC_site9591] | 8.47 ± 0.13 |
| GTAATCCACAAACACACACACATACACATATATATA [CACACA_site2728] | 8.78 ± 0.34 |
| ATTCTACACCCACATACACACATATATATATATATA [CACACA_site3426] | 10.2 ± 0.26 |
| ATAATAAAATAAATCACACATAATATAATGTAATAT [CACACA_site6144] | 8.44 ± 0.3 |
| TTTTTTTTTTTTTTTTTTTTACGATATATTTTAAAA [XGTACX_negctrl_site401] | 8.03 ± 0.67 |
| TATAAACCGACGAAAACACACATATGTAAATATATA [CACACA_site491] | 8.94 ± 0.59 |
| TTCTTTTTAATTAATACACACACACCCATATATATA [CACACA_site8719] | 8.83 ± 0.42 |
| CACAAAAATAGACACACACACATATAAATAAATATA [CACACA_site6598] | 8.62 ± 0.47 |
| AACATATAAATAAACTGTACATATATATATATATAT [XGTACX_site1056] | 10.1 ± 0.39 |
